ELG1 repair inh – inhibitors of ELG1-dependent DNA repair in HEK293T cells; HEK293T ELG1-luciferase reporter, luminescence, 16 h; DNA damage induced by 5-fluorouridine; Potency, µM (doses to about 46.1 µM), for the others: top-dose activity change, negative = inhibition, hits mostly inhibitors; 2.3% of 330,000 active; AID 504467; also: % is scaled to controls: 0 for no effect and ±100 for the full control effect; nearly all actives have a fitted effect of over 55% in size
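Overnight (16 hr) co-exposure of 2,000 cells/well to 5-fluorouridine and compound at 37 °C preceded detection. Luciferase was quantified via ONE-Glo luminescence; loss of signal denotes inhibition.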
NPC1 promoter act – NPC1 promoter activation; 2.4% of 320,000 active; Huh7 NPC1 promoter luciferase reporter, 24 h; Potency, µM (doses to about 9.22 µM), for the others: at the highest dose activation, hits mostly activators; also: % of control where 0% means no effect; nearly all actives have a fitted effect of over 60% in size
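Quantitative HTS used a cell-based reporter: Huh7 cells stably bearing the NPC1 promoter upstream of luciferase were treated with compounds for 24 h, and promoter activation was read as luminescence.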
FLuc counter – firefly luciferase modulation, counter-screen for miR-21 project. 6.9% of 360,000 active. Potency, µM (doses to about 57.5 µM), for the others: at the top dose activity change, negative = inhibition, actives largely listed as inhibitors. purified FLuc, Km substrates, luminescence inhibition. AID 588342. P08659;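 also: plate controls were vehicle for no effect and reference inhibitor for full effect; nearly all actives have a fitted effect of over 55% in size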
Target sequence (P08659 whole entry, looked up): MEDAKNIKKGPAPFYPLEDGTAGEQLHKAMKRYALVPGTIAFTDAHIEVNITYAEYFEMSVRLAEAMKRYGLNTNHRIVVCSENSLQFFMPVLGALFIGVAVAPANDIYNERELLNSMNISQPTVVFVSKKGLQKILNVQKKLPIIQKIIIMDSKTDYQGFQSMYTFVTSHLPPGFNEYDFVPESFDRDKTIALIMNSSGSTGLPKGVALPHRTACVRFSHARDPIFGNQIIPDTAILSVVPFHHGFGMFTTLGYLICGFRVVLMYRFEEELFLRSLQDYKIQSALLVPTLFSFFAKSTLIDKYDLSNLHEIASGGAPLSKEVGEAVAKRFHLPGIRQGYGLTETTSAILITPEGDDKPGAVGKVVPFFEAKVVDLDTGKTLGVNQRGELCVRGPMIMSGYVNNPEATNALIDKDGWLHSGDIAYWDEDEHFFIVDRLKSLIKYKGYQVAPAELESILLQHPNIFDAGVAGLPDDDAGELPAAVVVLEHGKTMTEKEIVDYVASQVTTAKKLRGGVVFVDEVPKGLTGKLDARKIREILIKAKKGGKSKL
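Purified P. pyralis luciferase, 10 nM final, with Km-level 10 uM D-luciferin and 10 uM ATP in 50 mM Tris acetate pH 7.5, 10 mM Mg acetate, 0.01% Tween-20, 0.05% BSA; 6-point qHTS titration about 60 µM downward; luminescence read.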
ELG1 genotoxic – induces genotoxicity in HEK293T cells with luciferase-tagged ELG1; HEK293T ELG1-luciferase reporter, luminescence, 16 h; Potency, µM (doses to about 46 µM), for inactives: at the top dose activity change, positive = activation, hits mostly activators; 1.3% of 330,000 active; also: % of control where 0% means no effect; nearly all actives have a fitted effect of over 60% in size
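HEK293T cells expressing luciferase-tagged ELG1 were treated with compound or DMSO for 16 hr at 37°C. Luciferase activity was then read after 30 min with ONE-Glo at room temperature; rising signal flags genetic stress.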
Rab9 promoter act – activators of Rab9 promoter; Huh7 Rab9 promoter-luciferase reporter, luminescence, 24 h; Potency, µM (titrated, usually from 9.22 µM), inactives show at the highest dose activation, negative = inhibition, usual class: activators; 2.8% of 320,000 active; also: % of control where 0% means no effect; nearly all actives have a fitted effect of over 60% in size
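Luminescence read-out: Huh7 cells stably expressing Rab9-luciferase, treated 24 h with compound at 37 °C, then lysed with luciferase reagent for 10 min at ambient before reading.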
SMN2 splice enh – increases expression of the SMN2 splice variant. 2.8% of 210,000 active. Potency, µM (highest dose often 46.1 µM), for inactives: at the top dose activity change, positive = activation, hits mostly activators. AID 1458. HEK293 SMN2-luciferase splicing reporter, luminescence, 30-36 h; also: % of control where 0% means no effect; nearly all actives have a fitted effect of over 55% in size
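HEK293 cells carry an SMN2 […]–luciferase reporter in which exon 7 inclusion puts luciferase in frame. Cells were plated 10-12 h before compound addition, then incubated 30-36 h at 37C. ONE-Glo luminescence was read; sodium butyrate at 4.5 mM final served as control.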
* marks the source's active call; other numbers are inactive results; ? = inconclusive; · = not tested or not shown; [ ] = dose if it differs, or a comment. Only some compounds are listed: those with a hit (about 9.2% of all), similar ones and a draw of the others. Calls follow the shape of the dose curve; as a rule, active = well fitted curve in the direction sought with a large enough effect; inconclusive = small, poorly fitted or top-dose-only effect, or another doubt; inactive = no such curve, though single readings can be large; an effect the other way counts as inactive or inconclusive. Potency is read from the fitted curve at half-maximal effect.

SMILES | ELG1 repair inh | NPC1 promoter act | FLuc counter | ELG1 genotoxic | Rab9 promoter act | SMN2 splice enh
COc1cccc2cc(-c3nnc(SCC(=O)Nc4ccc(NC(C)=O)cc4)n3C)oc12 | 4.8% | -0.5% | -12.9% | 0.0% | 6.5% | ·
COc1ccc2c(c1)c(=O)cc(-c1ccccc1)n2C | ? | 21.8% | 23.9µM* | ? | 11.9% | ?
O=C(N/N=C/c1ccc(N2CCOCC2)cc1)C1COc2ccccc2O1 (centres undefined) | 3.6% | 1.0% | ? | 1.6% | -0.5% | -12.9%
COC(=O)C(=Cc1ccc(OCc2ccc([N+](=O)[O-])cc2)c(OC)c1)C(=O)OC | ? | -0.9% | 9.53µM* | ? | 0.9% | 15.8µM*
CCCNC(=O)c1cccc(Br)c1 | 0.1% | -1.0% | 4.3% | -7.9% | -3.7% | 16.4%
Cn1c(=O)[nH]c(=O)c2c1nc(N1CCN(c3ccccc3)CC1)n2CCSc1ncccn1 | ? | -2.8% | 7.7% | -3.5% | -2.3% | 7.6%
COc1ccc(C(=O)CC2(O)C(=O)N(CCc3ccccc3)c3ccc(Br)cc32)cc1OC (centres undefined) | · | · | -17.0% | · | · | -15.4%
COc1ccc(C(=O)COC(=O)CCc2ccccc2)cc1 | -1.3% | -5.4% | 26.9µM* | -2.7% | -2.2% | ·
CCOC(=O)CNC(=O)CSc1nc(-c2ccccc2)ns1 | 5.4% | 1.0% | ? | 1.9% | 3.3% | 2.9%
Cc1ccc(CN(C(=O)Cn2nnc3ccccc32)C(C(=O)NCc2ccco2)c2ccc(C)o2)cc1 (centres undefined) | 23.1µM* | -3.0% | 2.4% | -8.3% | -1.9% | 19.0%
Clc1ccc(/C=N\Nc2ccccc2)cc1 | 0.9% | 9.1% | 16.9µM* | ? | 16.7% | ·
COc1cc(SC)ccc1C(=O)Nc1ccccc1 | ? | 7.8% | 6.75µM* | ? | 27.5% | ?
Oc1ccc(/C=N/n2c(COc3ccccc3)n[nH]c2=S)c(O)c1 | 10.9% | -8.7% | -6.8% | 2.5% | -7.0% | ·
Cc1cccn2c(/C=N/OCc3cccc(F)c3)c(-c3ccc(Cl)cc3)nc12 | -13.4% | -1.9% | -2.0% | -4.2% | -3.4% | -19.2%
CCOC(=O)c1c(-c2cccs2)csc1NC(=O)c1ccncc1 | ? | -0.7% | -1.1% | 1.0% | 3.4% | -11.1%
Cc1cccc(C(=O)OC(C)C(=O)N2CCc3ccccc3C2)c1C (centres undefined) | 3.8% | -8.1% | 1.7% | 0.3% | -4.9% | ·
CC1CCCCC12NC(=O)N(CC(=O)NC(=O)Nc1ccc3c(c1)OCCO3)C2=O (centres undefined) | ? | 2.82µM* | 10.7µM* | ? | 3.55µM* | 12.6µM*
Oc1ccc(-c2csc(Nc3ncccn3)n2)cc1O | ? | 22.4% | 8.49µM* | ? | -1.9% | ?
COc1ccc(C)cc1NC(=O)c1cc2ccccn2n1 | · | · | 21.3µM* | · | · | ·
O=C1c2ccc(Br)cc2C(=O)N1c1ccc(Cc2ccncc2)cc1 | -19.1% | -9.3% | ? | -1.9% | -2.6% | -27.0%
COc1ccc(-c2nc(-c3cccc(C)c3)no2)cc1OC | ? | 0.794µM* | 4.26µM* | ? | 4.47µM* | 12.6µM*
Cc1ccc(NC(=O)c2ccc(OC(=O)COc3ccc(Cl)c(C)c3)cc2)cc1 | ? | 2.24µM* | ? | ? | 3.55µM* | 12.6µM*
COc1ccccc1C(=O)NCC(=O)OCC(=O)N1CC(C)OC(C)C1 (centres undefined) | 20.8% | -1.4% | -2.6% | 0.0% | -1.0% | ·
Cc1ccc(S(=O)(=O)N2CCCCC2)cc1NS(=O)(=O)c1cccc(C(=O)O)c1 | -0.2% | -0.1% | 6.6% | 3.0% | -2.8% | 5.8%
CCC(C)(C)c1ccc(OCC(=O)Nc2ccncc2)cc1 | 5.8% | 0.2% | 7.57µM* | -0.7% | -3.0% | ·
SMILES | ELG1 repair inh | NPC1 promoter act | FLuc counter | ELG1 genotoxic | Rab9 promoter act | SMN2 splice enh
Cc1ccc(-c2csc3nnc(SCC(=O)Nc4nsc(-c5ccccc5)n4)n23)cc1 | · | · | 3.3% | · | · | -24.5%
COc1ccc(-n2nc(C(=O)NCC(=O)NCCc3ccc(OC)c(OC)c3)c3ccccc3c2=O)cc1 | 16.4µM* | -8.1% | -0.9% | -13.3% | 1.5% | ·
COc1ccc(-c2cc(C)no2)cc1S(=O)(=O)Nc1cccc(CN2CCCC2)c1 | ? | 2.4% | 0.6% | 2.6% | -4.4% | ·
O=C(O)c1ccc(N/N=C/c2ccc(OC(=O)c3cccc(Cl)c3)cc2)cc1 | ? | ? | 19µM* | -3.8% | ? | ·
COc1ccc(-c2cc(C(=O)NC3CCCC3)c3ccccc3n2)cc1 | -15.5% | 14.0% | 6.75µM* | -2.7% | 5.7% | ·
Fc1ccccc1COc1ccc(Br)cc1CNCc1ccncc1 | ? | 4.5% | -0.5% | -23.6% | -0.4% | -19.5%
CC(=O)C1=C(C)NC(SCC(N)=O)=C(C#N)C1CC(C)C (centres undefined) | -10.9% | -4.4% | ? | 1.5% | 10.5% | -2.8%
N#C/C(=C\c1cccc([N+](=O)[O-])c1)c1ccccn1 | ? | 0.5% | -9.9% | ? | ? | 5.6%
Fc1ccccc1/C=N/Nc1ccc(Cl)nn1 | ? | ? | 10.7µM* | ? | ? | ·
CCc1ccc(-c2nc(SCC(=O)N(CC)C3CCS(=O)(=O)C3)n[nH]2)cc1 (centres undefined) | ? | 21.4% | 3.38µM* | 9.0% | ? | ·
CC(C)c1ccc2[nH]c(O)c(N=NC(=O)c3cccc(S(=O)(=O)N4CCCCC4)c3)c2c1 | 10.3µM* | -1.3% | -19.2% | -12.6% | -4.0% | ·
Cc1ccc(-n2ncc(C(=O)NCCN3CCN(C)CC3)c2C2CCN(C(=O)OC(C)(C)C)CC2)c(C)c1 | · | · | -5.9% | · | · | ·
COc1cc(-c2cc(C(=O)NCc3ccc(S(N)(=O)=O)cc3)c3ccccc3n2)cc(OC)c1OC | 13µM* | -2.0% | -12.7% | -19.5% | 2.8% | ·
CCOC(=O)N1CCN(C(=O)C(C)N(c2ccc(Oc3ccccc3)cc2)S(C)(=O)=O)CC1 (centres undefined) | 6.51µM* | -6.9% | 9.3% | 1.0% | -22.1% | -105.2%
COC(=O)c1c(NC(=O)CN2CCOCC2)sc2c1CCC(C)C2 (centres undefined) | ? | 8.3% | 12µM* | 18.9% | 23.4% | -4.8%
CCC(=O)c1ccc(OCC(=O)OCC(=O)c2cc(C)n(CC3CCCO3)c2C)cc1 (centres undefined) | 7.3% | 3.8% | -24.9% | -0.1% | -4.4% | ·
CC(=O)NC(=S)Nc1sc2c(c1C#N)CCCCC2 | ? | 2.51µM* | 1.51µM* | 2.06µM* | 1.41µM* | ·
Cc1cccc(N(C)C(=O)C2CCN(S(=O)(=O)c3cccc4nonc34)CC2)c1 | · | · | 0.0% | · | · | ·
CC(C)c1ccc(C2NC(=O)c3ccccc3O2)cc1 (centres undefined) | 14.0% | 4.1% | 9.53µM* | ? | 15.0% | ·
COc1ccc(/C=C/C(=O)Nc2cccc(N3CCOCC3)c2)cc1OC | ? | 3.8% | 26.9µM* | -5.2% | 3.3% | 10.5%
COc1cc(OC)c(OC)cc1CN1CCN(Cc2cccn2C)CC1 | 4.2% | -3.6% | -6.0% | -0.7% | -2.6% | -2.2%
Cc1nnc(SCC(=O)Nc2ccc(-c3nc4ccccc4s3)cc2)s1 | ? | 0.794µM* | 0.269µM* | 2.06µM* | 0.355µM* | 1.26µM*
COc1ccc(CCNC(=O)CCc2ccc(S(=O)(=O)NCC(C)C)cc2)cc1 | -6.3% | -7.1% | 1.8% | -5.2% | -1.5% | -19.1%
COc1ccc(/C=N/Nc2cc(C)nc(-n3nc(C)cc3C)n2)cc1 | 8.2µM* | -3.1% | 16.9µM* | -10.0% | -14.8% | -114.4%
COCCNC(=O)CCCC(=O)NCCOC | -5.1% | -2.7% | 4.8% | 0.9% | -0.7% | 16.3%
